# Mtb bLac sens: beta-lactam sensitization of Mtb H37Rv; inhibition, % at 25 µM; M. tuberculosis H37Rv growth with meropenem, percent inhibition; actives 0.27% (n = 330,000); call rule not given here;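 note: growth measured after seven days incubation then overnight dye step; 0% = bacteria only wells and 100% = bacteria with antibiotic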
# GDH-TPI counter-1: inhibits GDH-TPI coupling enzymes, artifact for Mtb FBA screen; GDH-TPI coupled enzyme counterscreen, NADH absorbance; inhibition, % at 4.8 µM; actives 1.2% (n = 360,000); AID 588335; in the data active = inhibition above about 30%;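 note: 0% = DMSO wells and 100% = wells lacking the enzyme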
# SSB-PriA inh: K. pneumoniae PriA-SSBct interaction inhibition | AlphaScreen SSBct-PriA binding, biotinylated peptide | inhibition, % at 33 µM | actives 0.6% (n = 430,000) | AID 1272365; in the data active = inhibition mostly above about 37%, no sharp cut-off; inactive = mostly below about 20%;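 note: plate controls were negative control peptide for no effect and reference peptide for full effect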
# Mtb FBA inh: Mtb fructose-bisphosphate aldolase inhibition; P9WQA3; inhibition, % at 1 µM; purified M. tuberculosis FBA, fluorescence read-out; actives 2.3% (n = 360,000);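 note: 0% = vehicle and 100% = reference inhibitor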
# Target sequence (P9WQA3 whole entry, looked up): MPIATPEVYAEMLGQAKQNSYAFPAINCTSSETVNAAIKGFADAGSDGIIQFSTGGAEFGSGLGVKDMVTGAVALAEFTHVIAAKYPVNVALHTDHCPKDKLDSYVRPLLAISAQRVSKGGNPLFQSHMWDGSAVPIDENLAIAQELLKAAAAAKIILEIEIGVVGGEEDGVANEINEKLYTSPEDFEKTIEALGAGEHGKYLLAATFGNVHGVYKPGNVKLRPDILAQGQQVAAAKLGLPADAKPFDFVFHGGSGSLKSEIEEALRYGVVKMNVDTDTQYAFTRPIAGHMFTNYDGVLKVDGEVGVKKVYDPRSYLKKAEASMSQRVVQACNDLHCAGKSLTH
# UGM FP inh: Mtb UDP-galactopyranose mutase inhibition; P9WIQ1; purified UGM, fluorescence polarization probe displacement; inhibition, % at 10 µM; actives 0.06% (n = 320,000); AID 504406; in the data active = inhibition above about 10%, passing the limit was not always enough
# Rv3671c protease: inhibits the M. tuberculosis serine protease Rv3671c. inhibition, % at 5.96 µM. actives 0.048% (n = 320,000); in the data active = inhibition above about 38%;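 note: extracellular domain of Rv3671c used as enzyme; 0% = enzyme with DMSO and 100% = no enzyme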
# Mtb FBA confirm: confirmation of M. tuberculosis fructose-bisphosphate aldolase inhibitors; inhibition, % at 1 µM; actives 78% (n = 5,600); shares compounds with Mtb FBA inh; purified M. tuberculosis FBA, fluorescence read-out;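 note: 0% = vehicle wells and 100% = reference inhibitor wells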
# GDH-TPI counter-2: counter-screen for M. tuberculosis FBA inhibitors: GDH-TPI coupled enzyme inhibition. shares compounds with Mtb FBA inh. GDH-TPI coupled enzyme counterscreen, fluorescence. inhibition, % at 1 µM. actives 81% (n = 5,600); in the data active = inhibition above about 10%
# The depositor's hits bear a star; / = no result shown; + = active, no number. Rows were chosen to be rich in hits. Some 3.2% of all compounds tested hit in one or more screens of this group. Cut-off read from the data, not from the text of the source, unless noted: active = inhibition above about 27%; inactive = the rest.
SMILES,Mtb bLac sens,GDH-TPI counter-1,SSB-PriA inh,Mtb FBA inh,UGM FP inh,Rv3671c protease,Mtb FBA confirm,GDH-TPI counter-2
COc1cc(OC)cc(-c2c(-c3cccs3)c3cc(-c4ccc5[nH]ccc5c4)ccc3n2C)c1,4,19,18,35*,-2,6,97*,66*
CCc1ccc(-c2nc(CN3CCC(C(=O)NCCN(CC)c4ccccc4)CC3)c(C)o2)cc1,99,5,28,2,-3,4,/,/
CN1CCN(C(=O)c2ccc(-c3cccs3)s2)CC1,2,13,0,50*,0,-4,23,18*
O=C(NC[C@H](O)c1cccc2ccccc12)C(=O)Nc1ccc2c(c1)OCO2,/,/,0,/,/,/,/,/
CCOc1ccc(-c2cc(C(=O)NCCCn3ccnc3)c3ccccc3n2)cc1,89,-1,5,33*,1,-4,43*,33*
CCCc1nnc(NC(=O)CSc2ncc(-c3ccccc3)[nH]2)s1,/,/,20,/,/,/,/,/
Cc1cc(-c2ccccc2)[nH]c(=O)c1C#N,-1,27,-4,69*,0,-1,67*,52*
NC(=NOC(=O)Cc1ccccc1[N+](=O)[O-])c1cccc(Br)c1,/,/,8,/,/,/,/,/
Cc1cccn2c(=O)c3cc(C(=O)N4CCN(C(=O)c5ccco5)CC4)n(C)c3nc12,2,26,-8,81*,2,-13,+,+
O=C(CSc1ccc(NC(=O)c2ccco2)nn1)NCc1ccccc1Cl,/,/,5,/,/,/,/,/
COc1ccc(-c2nnc(-c3ccc(C)cc3)o2)cc1,55,-2,-3,62*,0,5,7,-4
COC(OC)c1ccc(C#N)c(=O)[nH]1,0,9,-1,58*,-3,-3,-8,-5
CS(=O)(=O)c1ccc2nc(NC(=O)c3ccc(NS(=O)(=O)c4ccc(F)c(F)c4)cc3)sc2c1,0,60*,-11,71*,0,-89,79*,82*
Cc1ccc(-n2c(O)c(C=Nc3cc(C)on3)c3ccccc3c2=O)c(C)c1,7,7,8,47*,-1,-22,+,+
Cc1cc(=O)oc2c(C)c(OCC(=O)N(C)C)ccc12,-18,20,-17,37*,1,6,46*,40*
CC(C)Cn1cc(C(=O)N2CCN(c3ccccn3)CC2)c2c3ccccc3n(C)c2c1=O,6,19,5,9,-2,1,/,/
Cc1c(OC(C)C(=O)NCc2ccccn2)ccc2c3c(c(=O)oc12)CCCC3 (stereo not drawn),99,3,-6,68*,1,-7,3,1
O=C(c1c[nH]c2ccc(S(=O)(=O)N3CCC4(CC3)OCCO4)cc2c1=O)N1CCC2(CC1)OCCO2,-5,-2,-1,34*,1,-3,46*,44*
Cn1cnnc1SCCNC(=O)c1cccc(-n2ccc3ccccc32)c1,/,/,3,/,/,/,/,/
COc1ccc(-c2nc(C#N)c(N3CCN(C(=O)c4ccco4)CC3)o2)cc1OC,-6,-8,-22,6,2,-7,/,/
O=C(O)c1ccc(N2CCc3ccccc32)c([N+](=O)[O-])c1,-4,18,-5,-4,-2,-3,/,/
Cc1coc2c1c(C)cc1oc(=O)c(CC(=O)N[C@@H](CC(C)C)C(=O)O)c(C)c12,-4,19,-6,79*,0,-4,177*,141*
Cc1cc(C)c(C(O)c2ncc(-c3cccc4ccccc34)[nH]2)c(C)c1 (stereo not drawn),/,14,/,57*,/,/,89*,69*
O=C(O)c1cc(O)ccc1O,/,4,-10,87*,/,/,4,-5
Cc1c(OCC(=O)NCCCN2CCOCC2)ccc2c3c(c(=O)oc12)CCC3,-4,-3,-7,15,-1,3,/,/
SMILES,Mtb bLac sens,GDH-TPI counter-1,SSB-PriA inh,Mtb FBA inh,UGM FP inh,Rv3671c protease,Mtb FBA confirm,GDH-TPI counter-2
CNc1ccccc1C(=O)OCC(=O)N1CCc2ccccc2C1,/,12,/,63*,/,/,8,7
NCC1CN(c2ccccc2)C(=O)O1 (stereo not drawn),/,/,4,/,/,/,/,/
CCc1ccc(NC(=O)C2CCN(S(=O)(=O)c3c(C)noc3/C=C/N(C)C)CC2)cc1,2,24,2,-4,-2,-22,/,/
O=S(=O)(Nc1nc2ccccc2nc1NCC1CCCO1)c1ccc(F)cc1 (stereo not drawn),-4,28,-9,9,1,10,/,/
COC(=O)c1ccc(N2C(=O)CC(SCC(=O)Nc3ccc(C)c(C)c3)C2=O)cc1 (stereo not drawn),/,/,-12,/,/,/,/,/
COc1ccccc1CNC(=O)c1ccccc1N,7,-8,-10,54*,-1,-1,60*,51*
COc1ccc2cc(C(=O)C3CCCN(C(=O)c4csnn4)C3)ccc2c1 (stereo not drawn),-6,26,-7,96*,3,-5,44*,35*
O=c1nc2cccc3c2=c(c1=C(O)c1ccccc1)c1ccccc1c3=O,/,/,8,/,/,/,/,/
COc1ccc(CCNC(=O)C2CCN(C(=O)c3ccccc3C)CC2)cc1,3,6,-6,49*,-1,7,-4,-4
O=C(Nc1ccc2c(c1)OCCO2)c1ccc(S(=O)(=O)N2CCOCC2)o1,/,/,-16,/,/,/,/,/
N=c1c(C(=O)NCc2ccccc2)cc2c(=O)n3ccccc3nc2n1CCCN1CCOCC1,-1,10,5,79*,1,2,2,-4
Cc1ccc2nc(-c3ccc(NC(=O)COC(=O)c4cncc(Br)c4)cc3)sc2c1,/,14,-16,40*,/,/,33*,26*
O=S(=O)(NCCOc1ccc(F)cc1)c1ccc2c(c1)CCCC2,/,/,-24,/,/,/,/,/
COc1c2ccc(C(=O)NCc3cccc(Oc4ccccn4)c3)cc2nn1C,/,/,-5,/,/,/,/,/
Cc1ccnc(Nc2cc(N3CCN(S(=O)(=O)N(C)C)CC3)nc(C)n2)c1,/,/,-1,/,/,/,/,/
Cc1cc(NC(=O)c2cccc(S(=O)(=O)C(C)C)c2)n(C)n1,/,/,1,/,/,/,/,/
COc1ccccc1NC(=O)N1CCC(CNS(=O)(=O)c2ccc3c(c2)CCO3)CC1,/,/,-6,/,/,/,/,/
CCn1c(SCC(=O)N2CCCCC2)nc2c(c1=O)SCC2,-7,6,-3,3,0,-7,/,/
Fc1ccc2cc(-c3ccccc3)ncc2c1,5,21,-9,49*,-1,1,88*,71*
COc1ccccc1-c1nc(C(N)=O)c2[nH]c(=O)n(-c3cccc(C)c3)c2n1,46,29,13,48*,-4,5,+,195*
CCCCOc1cccc(NC(=O)c2ccc([N+](=O)[O-])c(C)c2)c1,/,/,9,/,/,/,/,/
Cc1cc2nc(-c3ccc(SCc4ccccn4)nc3)[nH]c2cc1C,6,38*,3,41*,0,-19,54*,51*
CCC(C)n1c(-c2cccs2)nc2nc3ccccc3nc21 (stereo not drawn),20,13,-6,53*,3,-8,102*,76*
Cc1ccc(Cl)cc1-c1ccc(C=Nn2cnnc2)o1,/,/,-5,/,/,/,/,/
CCOc1cc(S(=O)(=O)N2CCN(Cc3ccc4c(c3)OCO4)CC2)c(OCC)cc1C,/,/,-19,/,/,/,/,/
CN1CCc2c(C#N)c(Cl)nc(Cl)c2C1,2,13,-3,68*,2,3,4,-2
O=C(Cn1c(=O)oc2ccccc21)NCC#CCOc1ccc2c(c1)OCO2,/,/,-15,/,/,/,/,/

# Source: PubChem BioAssay (several laboratories)
